The campaign covered roughly 5,500 compounds. About 2,000 (36%) were called active. Inconclusive results (about 18%) are left out. Cut-off read from the data, not from the text of the source: active = normalized growth mostly below about 0.91 (no sharp cut-off); inconclusive = no clear call, values can overlap the other calls; inactive = mostly above about 0.92. The list shows a part of the results.
Assay: chemical genetic growth profiling, strain panel (AID 1159580);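 note: tested at 20 µM; growth read once vehicle control cultures reached saturation at 30 °C; 1 = growth at the plate median or of vehicle wells; lower values mean less growth of the strain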
Details: growth OD
[1] = S. cerevisiae deletion strains, locus YAL013W, strain DEP1, active compounds read low
[2] = S. cerevisiae deletion strains, locus YBR229C, strain ROT2, active compounds read low
[3] = S. cerevisiae deletion strains, locus YCL061C, strain MRC1, active compounds read low
[4] = S. cerevisiae deletion strains, locus YDL101C, strain DUN1, active compounds read low
[5] = S. cerevisiae deletion strains, locus YDR150W, strain NUM1, active compounds read low
[6] = S. cerevisiae deletion strains, locus YEL061C, strain CIN8, active compounds read low
[7] = S. cerevisiae deletion strains, locus YGR078C, strain PAC10, active compounds read low
[8] = S. cerevisiae deletion strains, locus YGR229C, strain SMI1, active compounds read low
[9] = S. cerevisiae deletion strains, locus YHR030C, strain SLT2, active compounds read low
[10] = S. cerevisiae deletion strains, locus YHR087W, strain rtc3, active compounds read low
[11] = S. cerevisiae deletion strains, locus YJL187C, strain SWE1, active compounds read low
[12] = S. cerevisiae deletion strains, locus YJR043C, strain POL32, active compounds read low
[13] = S. cerevisiae deletion strains, locus YJR075W, strain HOC1, active compounds read low
[14] = S. cerevisiae deletion strains, locus YKL190W, strain CNB1, active compounds read low
[15] = S. cerevisiae deletion strains, locus YLR039C, strain RIC1, active compounds read low
[16] = S. cerevisiae deletion strains, locus YLR058C, strain SHM2 (second series), active compounds read low
[17] = S. cerevisiae deletion strains, locus YLR085C, strain ARP6, active compounds read low
[18] = S. cerevisiae deletion strains, locus YLR262C, strain YPT6, active compounds read low
[19] = S. cerevisiae deletion strains, locus YML094W, strain GIM5, active compounds read low
[20] = S. cerevisiae deletion strains, locus YMR219W, strain ESC1, active compounds read low
[21] = S. cerevisiae deletion strains, locus YMR263W, strain SAP30, active compounds read low
[22] = S. cerevisiae deletion strains, locus YNL128W, strain TEP1, active compounds read low
[23] = S. cerevisiae deletion strains, locus YNL153C, strain GIM3, active compounds read low
[24] = S. cerevisiae deletion strains, locus YNL298W, strain CLA4 (second series), active compounds read low
[25] = S. cerevisiae deletion strains, locus YNL322C, strain KRE1, active compounds read low
[26] = S. cerevisiae deletion strains, locus YNR030W, strain Alg12, active compounds read low
[27] = S. cerevisiae deletion strains, locus YPL055C, strain LGE1, active compounds read low
[28] = S. cerevisiae deletion strains, locus YPL241C, strain CIN2, active compounds read low
[29] = S. cerevisiae deletion strains, locus YPR135W, strain CTF4, active compounds read low
[30] = S. cerevisiae strains, strain wild type, active compounds read low
[31] = S. cerevisiae deletion strains, locus YDL134C, strain PPH21, active compounds read low

Measured: normalized growth

C=C1SC(=Nc2cccc(OC)c2)N(C(=O)C(c2ccccc2)C2CCCC2)C1(C)C (stereo unspecified)
inactive: [1] 1.01 | [2] 0.971 | [3] 1.01 | [4] 1.06 | [5] 1.02 | [6] 0.963 | [7] 1.01 | [8] 0.983 | [9] 1.03 | [10] 0.957 | [11] 0.999 | [12] 1.01 | [13] 1.02 | [14] 0.977 | [15] 0.922 | [16] 0.979 | [17] 1.02 | [18] 0.919 | [19] 1 | [20] 1 | [21] 1.02 | [22] 0.97 | [23] 1.03 | [24] 1.01 | [25] 0.984 | [26] 1.02 | [27] 0.997 | [28] 1.07 | [29] 1.03 | [30] 0.95

CC(C)(C)c1ccc(-c2n[nH]c(=S)n2-c2cccc(C(F)(F)F)c2)cc1
inactive: [1] 0.993 | [2] 1.01 | [4] 0.995 | [5] 1.01 | [6] 0.972 | [7] 0.977 | [9] 0.966 | [10] 1 | [12] 1.01 | [14] 1.01 | [16] 1.03 | [17] 1.06 | [18] 0.884 | [19] 0.978 | [20] 1.01 | [21] 1 | [23] 1.03 | [24] 0.958 | [25] 1.01 | [26] 0.964 | [27] 0.949 | [28] 0.949 | [29] 0.829
active: [11] 1.22 [resistant] | [13] 1.24 [resistant] | [15] 0.744

COc1ccc(-c2n[nH]c(=S)n2-c2cccc(OC)c2)cc1
inactive: [1] 0.987 | [2] 0.994 | [3] 0.977 | [4] 0.969 | [31] 0.979 | [5] 0.977 | [6] 1.01 | [7] 0.956 | [9] 1.02 | [10] 1.02 | [11] 0.993 | [12] 0.979 | [13] 0.967 | [15] 0.944 | [16] 0.989 | [17] 0.954 | [18] 1 | [19] 1 | [20] 0.986 | [21] 1 | [22] 0.989 | [23] 0.983 | [24] 0.957 | [25] 0.978 | [26] 0.966 | [27] 0.994 | [28] 0.967 | [29] 0.904

O=C(NC1Cc2ccccc2C1)c1cncc(Br)c1
inactive: [1] 1 | [2] 0.992 | [3] 0.982 | [4] 1 | [31] 1.05 | [5] 0.937 | [6] 0.99 | [7] 0.994 | [8] 0.985 | [9] 0.848 | [10] 0.985 | [11] 1.01 | [12] 0.994 | [13] 0.982 | [14] 0.99 | [15] 1.03 | [16] 0.985 | [17] 0.952 | [18] 0.992 | [19] 0.98 | [20] 0.991 | [21] 0.984 | S. cerevisiae deletion strains, locus YMR307W, strain GAS1, active compounds read low 0.912 | [23] 0.994 | [24] 0.966 | [25] 0.995 | [26] 0.982 | [27] 0.982 | [28] 0.98 | [29] 0.836 | [30] 0.988

O=C(Nc1ccc(Cl)cc1)SCc1c(Cl)cccc1Cl
active: S. cerevisiae deletion strains, locus YFR019W, strain FAB1, active compounds read low 0.747 | [9] 0.793 | S. cerevisiae deletion strains, locus YLR113W, strain HOG1, active compounds read low 0.728 | S. cerevisiae deletion strains, locus YPL256C, strain CLN2, active compounds read low 0.811
inactive: S. cerevisiae deletion strains, locus YAR019C, strain CDC15, active compounds read low 0.985 | S. cerevisiae deletion strains, locus YBL105C, strain PKC1, active compounds read low 0.976 | S. cerevisiae deletion strains, locus YBR135W, strain CKS1, active compounds read low 0.984 | S. cerevisiae deletion strains, locus YBR136W, strain MEC1, active compounds read low 0.967 | S. cerevisiae deletion strains, locus YBR160W, strain CDC28, active compounds read low 0.988 | S. cerevisiae deletion strains, locus YDL017W, strain CDC7, active compounds read low 0.976 | S. cerevisiae deletion strains, locus YDL028C, strain MPS1, active compounds read low 0.987 | [4] 0.974 | S. cerevisiae deletion strains, locus YDL108W, strain KIN28, active compounds read low 0.959 | S. cerevisiae deletion strains, locus YDL132W, strain cdc53, active compounds read low 0.999 | S. cerevisiae deletion strains, locus YDL214C, strain PRR2, active compounds read low 0.786 | S. cerevisiae deletion strains, locus YDR052C, strain DBF4, active compounds read low 0.974 | S. cerevisiae deletion strains, locus YDR054C, strain cdc34, active compounds read low 0.953 | S. cerevisiae deletion strains, locus YDR226W, strain ADK1, active compounds read low 0.969 | S. cerevisiae deletion strains, locus YDR477W, strain SNF1, active compounds read low 0.83 | S. cerevisiae deletion strains, locus YER123W, strain YCK3, active compounds read low 0.659 | S. cerevisiae deletion strains, locus YER133W, strain GLC7, active compounds read low 0.834 | S. cerevisiae deletion strains, locus YFL009W, strain cdc4, active compounds read low 1 | S. cerevisiae deletion strains, locus YFL029C, strain CAK1, active compounds read low 0.975 | S. cerevisiae deletion strains, locus YFR003C, strain YPI1, active compounds read low 0.972 | S. cerevisiae deletion strains, locus YFR028C, strain CDC14, active compounds read low 0.988 | S. cerevisiae deletion strains, locus YGR040W, strain KSS1, active compounds read low 0.808 | S. cerevisiae deletion strains, locus YGR052W, strain FMP48, active compounds read low 0.765 | S. cerevisiae deletion strains, locus YGR092W, strain DBF2, active compounds read low 0.763 | S. cerevisiae deletion strains, locus YHR079C, strain IRE1, active compounds read low 0.748 | S. cerevisiae deletion strains, locus YHR082C, strain KSP1, active compounds read low 0.787 | S. cerevisiae deletion strains, locus YHR205W, strain SCH9, active compounds read low 0.919 | S. cerevisiae deletion strains, locus YIL147C, strain SLN1, active compounds read low 0.973 | S. cerevisiae deletion strains, locus YJL095W, strain BCK1, active compounds read low 0.745 | S. cerevisiae deletion strains, locus YJL128C, strain PBS2, active compounds read low 0.92 | S. cerevisiae deletion strains, locus YJL157C, strain FAR1, active compounds read low 0.76 | S. cerevisiae deletion strains, locus YJR016C, strain ILV3, active compounds read low 0.995 | S. cerevisiae deletion strains, locus YJR066W, strain TOR1 (second series), active compounds read low 0.746 | S. cerevisiae deletion strains, locus YJR066W, strain TOR1, active compounds read low 0.788 | S. cerevisiae deletion strains, locus YKL048C, strain ELM1, active compounds read low 0.891 | S. cerevisiae deletion strains, locus YKL067W, strain YNK1, active compounds read low 0.8 | S. cerevisiae deletion strains, locus YKL101W, strain HSL1, active compounds read low 0.83 | S. cerevisiae deletion strains, locus YKL193C, strain SDS22, active compounds read low 0.973 | S. cerevisiae deletion strains, locus YKL203C, strain TOR2, active compounds read low 0.891 | S. cerevisiae deletion strains, locus YLR133W, strain CKI1, active compounds read low 0.816 | S. cerevisiae deletion strains, locus YLR403W, strain SFP1, active compounds read low 0.897 | S. cerevisiae deletion strains, locus YML070W, strain DAK1, active compounds read low 0.783 | S. cerevisiae deletion strains, locus YMR001C, strain CDC5, active compounds read low 0.971 | S. cerevisiae deletion strains, locus YMR205C, strain PFK2 (second series), active compounds read low 0.836 | S. cerevisiae deletion strains, locus YMR277W, strain FCP1, active compounds read low 0.975 | S. cerevisiae deletion strains, locus YNL006W, strain LST8, active compounds read low 0.989 | S. cerevisiae deletion strains, locus YNL020C, strain ARK1, active compounds read low 0.771 | S. cerevisiae deletion strains, locus YNL161W, strain CBK1, active compounds read low 0.974 | S. cerevisiae deletion strains, locus YNL183C, strain NPR1, active compounds read low 0.821 | S. cerevisiae deletion strains, locus YNL207W, strain RIO2, active compounds read low 0.955 | S. cerevisiae deletion strains, locus YNL222W, strain SSU72, active compounds read low 0.979 | S. cerevisiae deletion strains, locus YNL307C, strain MCK1 (second series), active compounds read low 0.721 | S. cerevisiae deletion strains, locus YOL078W, strain AVO1, active compounds read low 0.977 | S. cerevisiae deletion strains, locus YOL136C, strain PFK27, active compounds read low 0.761 | S. cerevisiae deletion strains, locus YOR061W, strain CKA2, active compounds read low 0.756 | S. cerevisiae deletion strains, locus YOR119C, strain RIO1, active compounds read low 0.905 | S. cerevisiae deletion strains, locus YOR231W, strain MKK1, active compounds read low 0.831 | S. cerevisiae deletion strains, locus YOR329C, strain SCD5, active compounds read low 0.979 | S. cerevisiae deletion strains, locus YPL031C, strain PHO85, active compounds read low 0.778 | S. cerevisiae deletion strains, locus YPL153C, strain RAD53, active compounds read low 0.798 | S. cerevisiae deletion strains, locus YPL204W, strain HRR25, active compounds read low 0.813 | S. cerevisiae deletion strains, locus YPL209C, strain IPL1, active compounds read low 0.972 | S. cerevisiae deletion strains, locus YPR025C, strain CCL1, active compounds read low 0.988 | S. cerevisiae deletion strains, locus YPR106W, strain ISR1, active compounds read low 0.963 | S. cerevisiae deletion strains, locus YPR111W, strain DBF20, active compounds read low 0.961 | S. cerevisiae deletion strains, strain NNK1, active compounds read low 0.954 | S. cerevisiae deletion strains, strain TSCII, active compounds read low 0.978

O=C(CSCc1c(F)cccc1Cl)Nc1ccc(F)c(Cl)c1
inactive: [4] 0.956 | [5] 0.83 | [22] 0.928 | [23] 0.935 | [25] 0.946 | S. cerevisiae deletion strains, locus YOL006C, strain TOP1, active compounds read low 0.953
active: [1] 0.883 | [2] 0.834 | [3] 0.869 | [6] 0.881 | [7] 0.872 | [8] 0.913 | [9] 0.194 | [10] 0.811 | [11] 0.875 | [12] 0.909 | [13] 0.794 | [14] 0.802 | [15] 0.607 | [16] 0.908 | [17] 0.561 | [18] 0.595 | [19] 0.826 | [20] 0.891 | [24] 0.773 | [26] 0.752 | [27] 0.75 | [28] 0.781 | [29] 0.441 | [30] 0.87
